Consider 7 molecules from PubChem BioAssay (NCATS).

Assay [1] concerns the target Transient receptor potential cation channel subfamily V member 1 (Homo sapiens) (UniProt Q8NER1). The experiment in a line: HTS Assay for Compounds that Act as Enhancers of the Vanilloid Receptor 1 (AID 488979). Also: 0% is about no effect. An outline of the steps:
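Calcium influx kinetics via Fluo-8 (480/520 nm) in TRPV1-expressing cells, 2000/well cultured overnight at 35.5C. Compound-alone read 3 min (agonist phase), followed by EC20 capsaicin challenge for 2 min (enhancer phase).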

The target of assay [2] is Thyrotropin receptor (Homo sapiens) (UniProt P16473). The experiment in a line: qHTS Assay for Antagonists of the Thyroid Stimulating Hormone Receptor (AID 488980). Also: series mostly up to about 58 µM; 0% is about no effect. An outline of the steps:
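HEK293 cells transfected with human TSHR, suspended in HEPES-buffered HBSS with 70 uM RO 20-1724, were treated with compounds plus TSH at EC80 (4 nM final). cAMP was measured by competitive HTRF (cryptate anti-cAMP antibody, cAMP-d2 acceptor).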
Background: Quantitative high-throughput screening tests each substance at several concentrations.

In assay [3] the target is D(1A) dopamine receptor (Homo sapiens) (UniProt P21728). Description: HTS Assay for Allosteric Agonists of the Human D1 Dopamine Receptor: Primary Screen for Agonists (AID 488981). Also: 0% is about no effect. An outline of the steps:
(§1)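 Calcium flux in an inducible, force-coupled HEK293 Trex D1 line (overnight at 30 C): agonist mode is the 180 s kinetic read after compound; potentiator mode is the following 180 s read after dopamine at EC20.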

Assay [4] shares this target. The experiment in a line: HTS Assay for Allosteric Agonists of the Human D1 Dopamine Receptor: Primary Screen for Potentiators (AID 488982). Also: potency is read from the fitted curve at half-maximal effect. An outline of the steps: as §1
For assay [5] the target is unchanged. Description: HTS Assay for Allosteric Agonists of the Human D1 Dopamine Receptor: Primary Screen for Antagonists (AID 488983).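 Also: calcium flux response to an EC80 dopamine challenge measured with no-wash dye; % is scaled to controls: 0 for no effect and ±100 for the full control effect; nearly all actives have a fitted effect of over 65% in size.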 An outline of the steps: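 Calcium flux readout, no-wash dye, inducible HEK293 T-REx D1 line (force-coupled). Compound added after 10 s baseline, 180 s kinetic read; then dopamine at EC80, further 180 s read.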
The nature of assay [6]: Validation screen for small molecules that induce genotoxicity in human embryonic kidney (HEK293T) cells expressing luciferase-tagged ELG1 (AID 493106). Also: 0% is about no effect. The procedure, abridged: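 qHTS format; 2,000 HEK293T ELG1-luc cells/well; 23 nL compound via pin tool; 16 hr, 37 °C/5% CO2; ONE-Glo, 30 min RT; luminescence read.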
The target in assay [7] is ATPase family AAA domain-containing protein 5 (Homo sapiens) (UniProt Q96QE3). The experiment in a line: Validation screen for small molecules that inhibit ELG1-dependent DNA repair in human embryonic kidney (HEK293T) cells expressing luciferase-tagged ELG1 (AID 493107).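 Also: cells co-treated with the DNA-damaging agent 5-fluorouridine alongside compound; series mostly up to about 46 µM; % is scaled to controls: 0 for no effect and ±100 for the full control effect; inhibitors lower the ELG1-luciferase luminescence signal; nearly all actives have a fitted effect of over 70% in size.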 The procedure, abridged: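 ELG1-luciferase HEK293T reporter; 5-fluorouridine + compound/DMSO, 16 hr, 37 °C, 5% CO2; ONE-Glo 30 min RT; luminescence read, qHTS format.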

For assay [8], the target named is Thyrotropin-releasing hormone receptor (Homo sapiens) (UniProt P34981). The experiment in a line: qHTS for Small Molecule Agonists and Allosteric Enhancers of Human TRH Receptor: Validation Screen for Agonists (AID 493127;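 active = calcium activation more than 3 SD above the typical response in the agonist read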;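 also: intracellular calcium rise by fluo-8 fluorescence before TRH EC20 addition; 0% is about no effect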). As to conditions: TRH receptor agonist cell assay; at 2 µM; stronger effect = higher value. An outline of the steps:
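Read-out: intracellular calcium release measured kinetically by FDSS (fluo-8, ex 480/em 530 nm), 1 reading/s after a 10-cycle baseline. TRHR cells, 2000/well, cultured 18 h at 33.5C, dye-loaded at room temp. Compound-evoked positive calcium signal flags agonists.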

Assay [9] is described as follows: Nrf2 qHTS screen for inhibitors: Validation (AID 493153; active = well fitted inhibition curve with a large enough effect in the main read-out, with a control signal flat, not every such curve was filed as active). To be noted: Potency: luciferase luminescence; viability change: measured here: cytotoxicity max response. An outline of the steps: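 Concentration-response test in A549 ARE_Fluc reporter cells (5% FBS OPTI-MEM), compound exposure 18-24 h at 37°C, 5% CO2. Cell viability measured first by CellTiter-Fluor fluorescence; ARE-driven luciferase luminescence then measured as Nrf2 activity.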

Assay [10] has as its target Galactokinase (Homo sapiens) (UniProt P51570). Description: qHTS Validation Assay for Inhibitors of Human Galactokinase (GALK) (AID 493189). Also: 0% is about no effect. The procedure, abridged: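 GALK (5 nM) with 35 uM ATP and 100 uM galactose in HEPES pH8.0, MgCl2, NaCl, DTT, BSA; 1 h at room temperature. Residual ATP read by Kinase-Glo Plus luminescence after 10 min.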
Assay [11] in a line: Validation screen for small molecules that induce DNA re-replication in SW480 colon adenocarcinoma cells (AID 504364). Also: 0% is about no effect. An outline of the steps:
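Read-out: total Hoechst intensity of nuclei by fluorescence scanning imager; hits raise the fraction of nuclei with elevated DNA content. Cells received compound for 48 hr at 37 C before a 40 min stain.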

The target in assay [12] is Peptidyl-prolyl cis-trans isomerase NIMA-interacting 1 (Homo sapiens) (UniProt Q13526). The experiment in a line: qHTS Validation Assay to Find Inhibitors of Pin1 (AID 504536; active = well fitted inhibition curve with a large enough effect in the polarisation, with a control signal flat, not every such curve was filed as active; the % refers to the polarisation;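 also: 0% = full Pin1 enzyme wells and -100% = no-enzyme wells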). An outline of the steps: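 Fluorescence polarization competition: compounds (titration) displace HiFluor-488-labeled Pin1-1b peptide from Pin1 (0.3 uM final) in pH 7.5 HEPES buffer with DTT, 10 min at room temperature; %Activity normalized to no-enzyme wells, curves fitted.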

Assay [13] concerns the target Phosphoglycerate kinase, glycosomal (Trypanosoma brucei brucei) (UniProt P07378). Description: qHTS Validation Assay to Find Inhibitors of Phosphoglycerate Kinase (AID 504547).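 Also: control wells lack PGK and mark full inhibition.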 The procedure, abridged:
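Luminescence end-point (Kinase-Glo Plus, 10 min) after a 60 min room-temperature coupled reaction. GAPDH at 100nM final supplies 1,3-BPG to PGK. Buffer: 100mM TEA pH 7.6, 5mM MgCl2, 0.01% Tween-20. Wells lacking PGK served as controls.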

The target in assay [14] is phosphoglycerate mutase (Leishmania major) (UniProt Q4Q090). The experiment in a line: qHTS Validation Assay to Find Inhibitors of Phosphoglycerate Mutase (AID 504548). Also: series mostly up to about 58 µM; % is scaled to controls: 0 for no effect and ±100 for the full control effect. As to conditions: Potency: inhibition qHTS. The procedure, abridged:
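Lm PGAM at 1.25 nM final with substrate in 100 mM TEA pH 7.6, 5 mM MgCl2, 0.01% Tween-20; 45 min at room temperature. Kinase-GloPlus added, 10 min, end-point luminescence read.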

A short description of assay [15]: qHTS for Inhibitors of ATXN expression: Validation (AID 588378). Also: series mostly up to about 57 µM; % is scaled to controls: 0 for no effect and ±100 for the full control effect; nearly all actives have a fitted effect of over 75% in size. An outline of the steps:
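Luminescence from an ATXN2-FFLuc reporter in HEK293 cells served as read-out after 24 h compound treatment at 37 degrees C; CellTiter-Fluor fluorescence was recorded first to assess viability.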

For assay [16], the target named is Ubiquitin carboxyl-terminal hydrolase 1 (Homo sapiens) (UniProt O94782). The experiment in a line: Inhibitors of USP1/UAF1: Pilot qHTS (AID 504865). Also: nearly all actives have a fitted effect of over 35% in size. Also: potency is read from the fitted curve at half-maximal effect. An outline of the steps: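 USP1/UAF1 complex (1nM) preincubated with compound 15 min at room temperature, then Ub-Rho substrate (150nM final) added. Fluorescence read kinetically at 480/540 nm, 6 reads every 60 seconds. Buffer: 50mM HEPES pH 7.8, 0.5mM EDTA, 0.1 mg/ml BSA, 1mM TCEP, 0.01% Tween-20.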

Assay [17] can be described thus: qHTS for Inhibitors of ATXN expression: Validation of Cytotoxic Assay (AID 588349). Also: % is scaled to controls: 0 for no effect and ±100 for the full control effect. The procedure, abridged: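 Cytotoxicity counter-screen: HEK293 cells exposed to compound titrations, 72 hr, 37 degrees C. Read-out is intracellular ATP (CellTiter Glo luminescence) as a viability measure.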
The nature of assay [18]: qHTS for Inhibitors of Cell Surface uPA Generation: Validation Assay (AID 493164).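 Also: RAW 264.7 macrophage cells exposed to compound for 18 h; 0% is about no effect.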 An outline of the steps:
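Compounds are titrated over seven points (2.45 nM–38.3 uM final) onto pre-plated RAW 264.7 cells and incubated for 18 h. Retained intracellular ATP, measured with ATP-Lite, indicates blocked lethal factor entry.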

Results filed as inconclusive are left out. Calls of active or inactive are those of the source. Unless noted, calls follow the shape of the dose curve; as a rule, active = well fitted curve in the direction sought with a large enough effect; inconclusive = small, poorly fitted or top-dose-only effect, or another doubt; inactive = no such curve, though single readings can be large; an effect the other way counts as inactive or inconclusive.

Sequence of Peptidyl-prolyl cis-trans isomerase NIMA-interacting 1 (Homo sapiens) (Q13526 whole entry, looked up): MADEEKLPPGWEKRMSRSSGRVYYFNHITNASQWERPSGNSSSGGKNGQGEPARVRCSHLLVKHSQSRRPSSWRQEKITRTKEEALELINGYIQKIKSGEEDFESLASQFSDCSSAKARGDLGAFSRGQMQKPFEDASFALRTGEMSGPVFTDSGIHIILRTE
Sequence of Transient receptor potential cation channel subfamily V member 1 (Homo sapiens) (Q8NER1 whole entry, looked up): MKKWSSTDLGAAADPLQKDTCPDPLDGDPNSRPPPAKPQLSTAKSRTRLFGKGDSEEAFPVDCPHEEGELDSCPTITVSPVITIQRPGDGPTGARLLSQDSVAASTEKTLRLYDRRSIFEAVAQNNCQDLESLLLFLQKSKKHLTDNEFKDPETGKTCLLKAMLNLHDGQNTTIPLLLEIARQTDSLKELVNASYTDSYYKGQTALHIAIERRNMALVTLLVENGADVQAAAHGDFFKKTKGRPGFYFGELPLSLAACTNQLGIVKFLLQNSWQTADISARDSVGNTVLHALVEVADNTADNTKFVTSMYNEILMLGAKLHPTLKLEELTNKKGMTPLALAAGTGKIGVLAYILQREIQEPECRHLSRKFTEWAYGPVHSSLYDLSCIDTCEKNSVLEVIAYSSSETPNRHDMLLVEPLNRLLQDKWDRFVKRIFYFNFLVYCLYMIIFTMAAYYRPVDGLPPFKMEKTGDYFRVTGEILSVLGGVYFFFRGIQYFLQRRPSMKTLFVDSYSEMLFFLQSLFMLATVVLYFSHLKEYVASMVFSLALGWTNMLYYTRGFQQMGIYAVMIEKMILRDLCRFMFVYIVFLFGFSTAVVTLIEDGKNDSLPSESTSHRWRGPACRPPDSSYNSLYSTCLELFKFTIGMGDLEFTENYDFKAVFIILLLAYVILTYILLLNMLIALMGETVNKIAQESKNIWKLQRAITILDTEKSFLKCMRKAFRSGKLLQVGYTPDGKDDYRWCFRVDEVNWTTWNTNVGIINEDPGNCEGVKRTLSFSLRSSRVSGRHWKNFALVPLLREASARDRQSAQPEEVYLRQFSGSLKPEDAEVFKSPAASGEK
Sequence of Ubiquitin carboxyl-terminal hydrolase 1 (Homo sapiens) (O94782 whole entry, looked up): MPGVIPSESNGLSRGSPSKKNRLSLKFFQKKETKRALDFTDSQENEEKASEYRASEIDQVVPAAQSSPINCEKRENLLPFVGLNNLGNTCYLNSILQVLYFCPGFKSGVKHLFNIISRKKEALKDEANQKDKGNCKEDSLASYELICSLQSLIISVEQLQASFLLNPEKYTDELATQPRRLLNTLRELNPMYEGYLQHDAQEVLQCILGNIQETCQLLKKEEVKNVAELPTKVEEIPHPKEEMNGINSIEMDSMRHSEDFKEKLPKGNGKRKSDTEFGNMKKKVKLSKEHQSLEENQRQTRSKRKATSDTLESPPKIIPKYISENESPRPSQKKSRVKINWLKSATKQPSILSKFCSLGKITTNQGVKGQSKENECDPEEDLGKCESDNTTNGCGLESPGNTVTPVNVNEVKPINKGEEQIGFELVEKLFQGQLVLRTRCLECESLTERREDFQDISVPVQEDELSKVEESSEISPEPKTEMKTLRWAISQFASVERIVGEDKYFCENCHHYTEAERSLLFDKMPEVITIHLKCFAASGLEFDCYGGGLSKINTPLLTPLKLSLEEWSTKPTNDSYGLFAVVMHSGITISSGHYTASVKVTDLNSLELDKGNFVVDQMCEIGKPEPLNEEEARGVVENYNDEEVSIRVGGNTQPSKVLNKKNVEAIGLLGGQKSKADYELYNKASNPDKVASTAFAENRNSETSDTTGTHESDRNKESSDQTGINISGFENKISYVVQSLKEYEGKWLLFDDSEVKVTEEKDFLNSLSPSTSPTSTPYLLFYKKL
Sequence of Galactokinase (Homo sapiens) (P51570 whole entry, looked up): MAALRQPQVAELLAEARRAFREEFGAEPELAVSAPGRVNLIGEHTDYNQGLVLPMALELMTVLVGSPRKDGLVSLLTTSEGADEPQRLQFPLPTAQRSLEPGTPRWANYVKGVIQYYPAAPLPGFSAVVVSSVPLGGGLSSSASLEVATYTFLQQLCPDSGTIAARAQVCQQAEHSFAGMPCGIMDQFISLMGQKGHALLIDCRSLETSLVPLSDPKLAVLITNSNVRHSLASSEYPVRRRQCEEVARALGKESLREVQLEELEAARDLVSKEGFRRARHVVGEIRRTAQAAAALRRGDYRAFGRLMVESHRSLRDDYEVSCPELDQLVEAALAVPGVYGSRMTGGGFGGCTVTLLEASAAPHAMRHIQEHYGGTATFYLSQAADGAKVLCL
Sequence of Phosphoglycerate kinase, glycosomal (Trypanosoma brucei brucei) (P07378 whole entry, looked up): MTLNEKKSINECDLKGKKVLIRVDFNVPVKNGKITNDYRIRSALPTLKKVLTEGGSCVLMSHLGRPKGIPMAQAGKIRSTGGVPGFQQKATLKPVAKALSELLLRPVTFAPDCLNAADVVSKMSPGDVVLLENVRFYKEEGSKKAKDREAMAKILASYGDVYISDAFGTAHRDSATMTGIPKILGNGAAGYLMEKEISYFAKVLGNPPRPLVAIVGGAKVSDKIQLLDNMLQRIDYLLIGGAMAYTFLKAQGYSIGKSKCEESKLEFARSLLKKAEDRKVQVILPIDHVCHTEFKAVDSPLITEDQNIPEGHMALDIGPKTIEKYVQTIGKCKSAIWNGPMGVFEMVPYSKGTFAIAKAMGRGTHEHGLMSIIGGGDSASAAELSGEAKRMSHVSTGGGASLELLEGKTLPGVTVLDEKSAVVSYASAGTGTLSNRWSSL
Sequence of Thyrotropin-releasing hormone receptor (Homo sapiens) (P34981 whole entry, looked up): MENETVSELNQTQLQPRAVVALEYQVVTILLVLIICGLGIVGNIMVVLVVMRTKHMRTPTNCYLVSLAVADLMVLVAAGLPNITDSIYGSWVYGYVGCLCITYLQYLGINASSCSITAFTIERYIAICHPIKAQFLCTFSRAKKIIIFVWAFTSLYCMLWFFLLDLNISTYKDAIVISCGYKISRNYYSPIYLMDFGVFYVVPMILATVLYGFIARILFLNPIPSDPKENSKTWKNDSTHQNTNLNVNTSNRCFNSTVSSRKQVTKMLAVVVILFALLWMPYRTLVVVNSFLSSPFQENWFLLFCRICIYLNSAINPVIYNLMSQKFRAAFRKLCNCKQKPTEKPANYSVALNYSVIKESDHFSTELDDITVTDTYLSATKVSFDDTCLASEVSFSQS
Sequence of Thyrotropin receptor (Homo sapiens) (P16473 whole entry, looked up): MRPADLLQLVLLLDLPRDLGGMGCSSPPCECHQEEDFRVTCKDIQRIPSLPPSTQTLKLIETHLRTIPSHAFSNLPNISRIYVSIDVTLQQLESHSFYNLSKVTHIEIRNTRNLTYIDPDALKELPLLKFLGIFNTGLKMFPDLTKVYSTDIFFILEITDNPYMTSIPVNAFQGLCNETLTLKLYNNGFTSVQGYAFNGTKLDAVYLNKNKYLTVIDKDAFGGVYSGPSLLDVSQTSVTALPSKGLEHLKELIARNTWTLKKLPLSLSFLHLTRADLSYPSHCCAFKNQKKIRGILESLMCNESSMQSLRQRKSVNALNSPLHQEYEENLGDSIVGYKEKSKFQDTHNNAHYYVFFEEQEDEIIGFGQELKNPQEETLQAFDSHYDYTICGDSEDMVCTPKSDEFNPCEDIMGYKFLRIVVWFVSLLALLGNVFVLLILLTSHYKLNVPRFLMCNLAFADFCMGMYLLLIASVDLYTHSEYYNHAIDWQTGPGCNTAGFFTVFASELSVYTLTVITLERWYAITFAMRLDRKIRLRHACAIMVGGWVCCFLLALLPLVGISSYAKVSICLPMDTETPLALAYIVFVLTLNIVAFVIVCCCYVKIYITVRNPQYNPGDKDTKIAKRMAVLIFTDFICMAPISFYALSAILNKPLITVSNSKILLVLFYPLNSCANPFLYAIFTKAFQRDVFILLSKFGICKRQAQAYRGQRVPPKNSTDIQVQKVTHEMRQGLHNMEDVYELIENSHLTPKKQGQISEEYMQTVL
Sequence of phosphoglycerate mutase (Leishmania major) (Q4Q090 1-553): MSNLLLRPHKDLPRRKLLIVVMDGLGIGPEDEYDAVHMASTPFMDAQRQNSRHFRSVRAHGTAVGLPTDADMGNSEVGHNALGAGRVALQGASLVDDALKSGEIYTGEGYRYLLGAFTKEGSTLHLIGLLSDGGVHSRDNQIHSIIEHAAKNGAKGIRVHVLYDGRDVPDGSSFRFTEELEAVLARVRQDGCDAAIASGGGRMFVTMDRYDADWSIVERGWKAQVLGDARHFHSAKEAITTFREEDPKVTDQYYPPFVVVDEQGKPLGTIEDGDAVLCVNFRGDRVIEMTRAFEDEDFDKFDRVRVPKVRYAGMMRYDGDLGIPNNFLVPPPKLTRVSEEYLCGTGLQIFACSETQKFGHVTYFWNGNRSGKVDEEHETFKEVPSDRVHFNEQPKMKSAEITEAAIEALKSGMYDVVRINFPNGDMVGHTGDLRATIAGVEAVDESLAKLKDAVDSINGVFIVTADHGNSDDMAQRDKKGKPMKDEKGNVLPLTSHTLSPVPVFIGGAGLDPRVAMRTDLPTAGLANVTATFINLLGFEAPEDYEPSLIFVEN
Sequence of D(1A) dopamine receptor (Homo sapiens) (P21728 whole entry, looked up): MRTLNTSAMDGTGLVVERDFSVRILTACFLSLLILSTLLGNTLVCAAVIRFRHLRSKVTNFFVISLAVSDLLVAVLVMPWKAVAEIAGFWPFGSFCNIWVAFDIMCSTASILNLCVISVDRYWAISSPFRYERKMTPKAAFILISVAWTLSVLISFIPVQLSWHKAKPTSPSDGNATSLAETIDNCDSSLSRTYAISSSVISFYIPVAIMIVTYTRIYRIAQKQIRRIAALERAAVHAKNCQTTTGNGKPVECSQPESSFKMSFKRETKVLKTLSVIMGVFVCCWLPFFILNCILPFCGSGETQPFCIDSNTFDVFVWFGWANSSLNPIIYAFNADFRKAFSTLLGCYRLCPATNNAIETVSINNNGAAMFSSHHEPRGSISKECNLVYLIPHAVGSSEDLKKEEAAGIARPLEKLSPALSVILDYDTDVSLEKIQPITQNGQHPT

`C=CC[C@H](N)C(=O)O`: the outcome in [1] and in [2] was inactive. In addition, the Potency entry in assay [3], in [4], in assay [5], in [6], in assay [7] and in [9] was “inactive” in each case. Besides, the Potency result in assay [10], in [11], in [12], in assay [13], in [14] and in assay [15] was “inactive” in each case. In assay [8], the activation is -3.19% (inactive). In assay [9], the viability change is -2.69%.

With `NC(C(=O)N[C@@H]1C(=O)N2C(C(=O)O)=C(Cl)CS[C@H]12)c1ccccc1` (some centres not stated), the result in assay [1] and in assay [2] was inactive. Also, the Potency result in assay [3], in [4], in assay [5], in assay [6], in assay [7] and in assay [9] was “inactive” throughout. Moreover, the Potency entry in assay [10], in assay [11], in assay [12], in [13], in [14] and in assay [16] was “inactive” in each case. The Potency result in [17] and in [15] was “inactive” throughout. Further, the activation in assay [8] is 0.938% (inactive). Also, the viability change in assay [9] was 1.5%.

Consider `c1ccc2c(c1)CC(N1CCN(c3cccc4c3OCCO4)CC1)C2`, for which the outcome in [1] and in assay [2] was inactive. For the same molecule, the Potency entry in assay [3], in assay [4], in assay [5], in assay [6], in [7] and in assay [9] was “inactive” in each case. For the same molecule, the Potency entry in assay [10], in [11], in assay [12], in assay [13], in assay [14] and in assay [16] was “inactive” throughout. The Potency entry in assay [17] and in assay [15] was “inactive” in each case. For the same molecule, the activation in [8] is -3.75% (inactive). In [9], the viability change was found to be 3.52%.

As to `O=C(O)C1CCCNC1` (configuration not stated), the result in assay [1], in assay [2] and in [18] was inactive. The Potency entry in [3], in assay [5], in [6], in assay [7], in assay [9] and in assay [10] was “inactive” each time. Further, the Potency result in assay [11], in assay [12], in [14], in assay [16], in assay [17] and in assay [15] was “inactive” throughout. For the same molecule, the Potency in assay [4] is 2.31 µM (active). Further, the activation in [8] is 0.625% (inactive). Besides, the viability change in [9] was 1.96%.

Consider `N[C@@H](CCC(=O)N[C@H](CSN=O)C(=O)NCC(=O)O)C(=O)O`, for which the result in [1], in assay [2] and in [18] was inactive. In addition, the Potency result in [3], in assay [4], in [5], in assay [6], in assay [7] and in [9] was “inactive” each time. The Potency entry in assay [10], in assay [11], in assay [12], in assay [14], in assay [16] and in assay [17] was “inactive” each time. The Potency entry in assay [15] is “inactive”. For the same molecule, the activation in [8] is 1.31% (inactive). Moreover, the viability change in assay [9] was found to be 5.63%.

As for `CC(N)=NCCCC[C@@H](N)C(=O)O`, the result in assay [1], in assay [2] and in assay [18] was inactive. For the same molecule, the Potency entry in [3], in assay [4], in assay [5], in assay [6], in assay [7] and in [10] was “inactive” each time. The Potency result in [11], in assay [12], in assay [13], in assay [14], in [16] and in assay [17] was “inactive” each time. The Potency result in assay [15] is “inactive”. Moreover, the activation in assay [8] was 1.31% (inactive).

For `CCCCCCCCCCCCCCC[C@H](O)[C@H](N)CO`, the outcome in assay [1] and in assay [2] was inactive. Also, the Potency entry in assay [3], in assay [4], in assay [5], in [6], in [7] and in assay [9] was “inactive” in each case. Besides, the Potency entry in assay [10], in assay [11], in assay [12], in assay [13], in [14] and in assay [15] was “inactive” in each case. For the same molecule, the activation in [8] was 1.44% (inactive). For the same molecule, the viability change in assay [9] came out at 2.23%. In addition, in [16], the Potency is 79.4 µM (active).
